Screens as filed in PubChem.
KinaseGlo FLuc = blocks Kinase-Glo luciferase, a counter-screen artifact; Q27757; 200,000 compounds, 0.28% hits; Kinase-Glo luciferase, ATP luminescence, 8 min; Potency, µM (top dose mostly 38.3 µM), inactives show top-dose activity change, negative = inhibition, actives largely listed as inhibitors; active means well fitted inhibition curve with a large enough effect; inconclusive means small, poorly fitted or top-dose-only effect; further: potency means the concentration at half of the fitted maximal effect; nearly all actives have a fitted effect of over 60% in size
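Substrate mix (final 50 mM imidazole pH 7.2, 50 mM KCl, 7 mM MgCl2, 10 uM ATP, 0.01% Tween 20, 0.05% BSA) plus pin-tool compound, then Kinase-Glo detection mix; 8 min ambient, luminescence read.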
HPGD inh = blocks human HPGD enzyme activity; P15428; purified HPGD, NADH fluorescence kinetic, PGE2 substrate; Potency, µM, for inactives: at the highest dose activity change, negative = inhibition, usual class: inhibitors; 150,000 compounds, 4.3% hits; AID 894; further: potency means the concentration at half of the fitted maximal effect
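20 nM HPGD preincubated 15 min at room temperature with compound in 50 mM Tris-HCl pH 8, 0.01% Tween 20. Started with 1 mM NAD+ and 30 uM prostaglandin E2; NADH fluorescence (360/450 nm) read 5 times over 30-s intervals, last minus first.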
ALDH1A1 block = inhibitors of human aldehyde dehydrogenase 1A1; P00352; Purified ALDH1A1, NADH fluorescence, propionaldehyde substrate; Potency, µM (series often up to 75.3 µM), inactives show at the highest dose activity, negative = inhibition, hits mostly inhibitors; 220,000 compounds, 7.3% hits;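 further: potency means the concentration at half of the fitted maximal effect; plate controls were no enzyme wells and a reference inhibitor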
Target sequence (P00352 whole entry, looked up): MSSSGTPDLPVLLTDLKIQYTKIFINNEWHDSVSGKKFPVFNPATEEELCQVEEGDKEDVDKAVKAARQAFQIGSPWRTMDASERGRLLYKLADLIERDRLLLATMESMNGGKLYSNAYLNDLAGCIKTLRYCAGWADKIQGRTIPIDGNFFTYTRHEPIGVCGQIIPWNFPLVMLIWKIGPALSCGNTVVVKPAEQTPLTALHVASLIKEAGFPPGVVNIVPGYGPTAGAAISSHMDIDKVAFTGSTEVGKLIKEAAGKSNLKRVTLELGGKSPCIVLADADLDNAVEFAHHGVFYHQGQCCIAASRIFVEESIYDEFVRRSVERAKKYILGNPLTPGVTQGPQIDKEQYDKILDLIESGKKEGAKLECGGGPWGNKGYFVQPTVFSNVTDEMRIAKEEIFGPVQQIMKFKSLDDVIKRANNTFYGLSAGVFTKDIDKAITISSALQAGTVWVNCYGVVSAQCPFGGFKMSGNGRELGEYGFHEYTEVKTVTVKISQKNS
Lamin A splicing = changes lamin A minigene splicing in HeLa cells. HeLa LMNA splicing GFP/RFP minigene ratio, 48 h. Potency, µM (doses to about 46.1 µM), without a hit: at the highest dose ratio change, negative = inhibition, actives largely listed as inhibitors. 200,000 compounds, 0.01% hits. AID 1487; active means well fitted inhibition curve with a large enough effect in the signal ratio, with a control signal flat, not every such curve was filed as active; inconclusive means small, poorly fitted or top-dose-only effect, or effect the other way, or a change in a side signal; the % refers to the signal ratio; further: potency means the concentration at half of the fitted maximal effect
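Read-out is the ratio of GFP to DsRed2 object intensity, acquired by 488 nm laser-scanning cytometry on HeLa lamin A-EGFP minigene reporter cells. Compound incubation 48 hrs at 37 °C in Opti-MEM with 2% FBS; DMSO 0.5% final.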
PNC assembly inh = blocks assembly of the perinucleolar compartment | PC3M PTB-GFP, PNC prevalence imaging, 16 h; stronger effect = lower value | activity change (PNC), negative = inhibition, % at 10 µM | 140,000 compounds, 3.1% hits | AID 2417;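 active means readout at or below -70, meaning at least 70% loss of cells showing the perinucleolar compartment, a nuclear body marking cancer cells; inconclusive means readout between -30 and a set limit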;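 further: plate controls were DMSO wells for no effect and camptothecin positive control wells for full effect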
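Compounds are pinned in duplicate onto adhered PC3M cells stably expressing GFP-tagged PTB and incubated 16 h at 37 C. Cells are then fixed, nuclei stained with Hoechst, and PNC-positive cells counted.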
Starred values were filed as active, the others as inactive; ? = inconclusive; . = no result shown; [ ] = another dose, or the depositor's remark. The list is not random: actives were taken first. Their share in the collection is about 10%. Unless noted, the call rests on the fitted dose curve; in most records, active means well fitted inhibition curve with a large enough effect (not every such curve was filed as active); inconclusive means small, poorly fitted or top-dose-only effect, or another doubt; inactive means no such curve, though single readings can be large or run the other way. Unless noted, on the % scale 0 is the no-effect control and ±100 the full control effect.

SMILES	KinaseGlo FLuc	HPGD inh	ALDH1A1 block	Lamin A splicing	PNC assembly inh
CCOC(=O)c1c(/N=C/C2C(=O)NC(=S)NC2=O)sc2c1CCC2	-2%	.	18µM*	-2%[46 µM]	.
Cc1ccc(S(=O)(=O)NCC2CCC(C(=O)NCCCN3CCOCC3)CC2)cc1 (stereo not drawn)	0%	5%	22µM*	2%	52
O=C(O)Cn1cc(C(=O)c2ccccc2)c2ccccc21	2%	-11%	0%	-5%	42
COc1ccc(C2=NCc3nnc(C)n3-c3ccc(Cl)cc32)cc1Cl	2%	-26%	?	?	-10
Cc1c(N=Cc2c(O)n(Cc3ccccc3)c(=O)[nH]c2=O)c(=O)n(-c2ccccc2)n1C	-3%	?	-12%	-1%	6
Cc1c(C=O)c2ccccc2n1Cc1cccc(F)c1	0%	-11%	-12%	-2%	?
CC(=O)O[C@@H]1C[C@@]2(C)C(c3ccoc3)C[C@H]3O[C@]32[C@]2(C)C(=O)C(O)=C3C(C)(C)C(=O)C=C[C@]3(C)C12 (stereo partly drawn)	1%	-8%	1%	.	.
COP(=S)(OC)Oc1ccc([N+](=O)[O-])cc1	-2%	-6%	20µM*	?	.
CC1CCCN(C(=O)CN2C3CCC2CC(O)(c2ccc(F)cc2)C3)C1 (stereo not drawn)	5%	.	11%	.	.
Clc1cccc(C(Cl)(Cl)Cl)n1	.	-2%	1%	.	.
C[C@@H](O)CN(CCN(C[C@@H](C)O)C[C@@H](C)O)C[C@@H](C)O.O=[N+]([O-])O.[Cu]	-1%[7.66 µM]	4%	?	.	.
NCCCNCCCCNCCCNC(=O)Cc1ccc(O)cc1	0%[39.9 µM]	-1%	6%[13.5 µM]	.	.
CN1CCC(O)(c2ccc(Cl)cc2)C(C(=O)c2ccc(Cl)cc2)C1 (stereo not drawn)	1%	.	0.11µM*	?	.
CCN(CC)c1ccc(/C=C2/C(=O)NC(=O)N(CC3CCCO3)C2=O)cc1 (stereo not drawn)	-9%	35µM*	0.63µM*	4%	59
C=CCc1cc(C=C2C(=O)NC(=O)NC2=O)cc(OC)c1OCc1ccc(C(=O)O)cc1	-2%	.	11µM*	.	.
N#CC1(c2ccccc2)CCN(C2CC(=O)N(c3ccc4c(c3)OCO4)C2=O)CC1 (stereo not drawn)	0%	.	8.9µM*	.	.
CCCCN(Cc1ccccc1)C1CCN(CCc2ccccc2)CC1	-1%	-2%	-2%	-10%	110
CCCC[N+](=O)[O-]	.	-5%	?	.	.
Cc1ccc(S(=O)(=O)NC(CC(=O)N2CCC3(CC2)OCCO3)c2ccco2)cc1 (stereo not drawn)	2%	-2%	13µM*	-3%	-8
CC1CN=C(Nc2ccc(N(C)C)cc2)S1 (stereo not drawn)	.	.	3%	6%	1
CCCCn1c(=O)c(C=Nc2ccc(Cl)cc2)c(O)n(Cc2ccco2)c1=O	-4%	?	?	3%	?
CCN1C[C@]2(C)CC[C@H](OC)[C@@]34[C@H]1C1(OCO[C@@]15C[C@H](OC)C1C[C@]3(O)C5[C@H]1OC)[C@@H](O)[C@H]24	-3%	1%	2%	.	.
COc1ccccc1C1=NCc2nnc(C)n2-c2ccc(Cl)cc21	-2%	28µM*	13%	-11%	9
CCn1c(N)c(C(=O)NC)sc1=S	-2%	3.5µM*	2.8µM*	3%	?
Cc1cccc(N)c1C	.	-11%	-5%	.	.
SMILES	KinaseGlo FLuc	HPGD inh	ALDH1A1 block	Lamin A splicing	PNC assembly inh
CCOc1cc2[nH]c(=S)n(CCCC(=O)N3CCC4(CC3)OCCO4)c(=O)c2cc1OCC	1%	-21%	?	-20%	-27
CSc1nc(N)c(N=Nc2ccc([As](=O)(O)O)cc2)c(=O)[nH]1	.	.	8.9µM*	.	.
COc1cccc(N=Nc2c(O)[nH]c(=S)[nH]c2=O)c1	.	.	25µM*	.	.
N[C@@H](Cc1ccccc1)P(=O)(O)O	-1%[7.66 µM]	-6%	-1%[13.5 µM]	.	.
O=C(c1cc(C(=O)NCc2ccccc2)c(=O)n(Cc2ccccc2)c1)c1cc(Cl)ccc1O	3%	16µM*	?	?	?
Cc1ccsc1C(=O)C1CCCN(Cc2ccccc2O)C1 (stereo not drawn)	1%	.	-2%	?	.
CCCCN1C(=O)/C(=C/c2ccc(N(C)C)cc2)C(=O)N(Cc2ccco2)C1=O	-5%	25µM*	0.71µM*	5%	32
Oc1cc(Cl)c(Cl)cc1Cl	.	5.6µM*	-2%	.	.
CCN(CC)C(=O)c1ccc2c(c1)C1C(Cl)C(Sc3ccccc3[N+](=O)[O-])CC1C(C(=O)O)N2 (stereo not drawn)	.	.	25µM*	.	.
